SUMO HTRF inh = SUMOylation inhibition; P63279; HTRF SUMOylation assay, SAE1/SAE2 + UBC9, in vitro; inhibition, % at 35 µM; hit rate 0.36% among 290,000; AID 2006; in the data active = inhibition above about 50%, passing the limit was not always enough; inconclusive = no clear call, values can overlap the other calls
ALR inh = inhibitors of human sulfhydryl oxidase ALR. P55789. purified ALR, DTT oxidation, H2O2 HRP-luminol luminescence. inhibition, % (test concentration not listed). hit rate 3.8% among 290,000. AID 485317;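 active = mean replicate inhibition above about 79%, with every replicate also reaching it, limit read from the data; inconclusive = only one of the two criteria met; inactive = mean below limit and not every replicate reaching it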
Efflux pump mplx = inhibitors of Candida antifungal efflux pumps expressed in yeast; S. cerevisiae Candida pump triplex, Nile Red efflux; inhibition, % at 10 µM; hit rate 0.44% among 330,000;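 active = plate passing quality check with inhibition over a set limit, or well fluorescence over plate mean plus 4 SD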;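 also: Nile Red retained in pooled yeast measured as flow cytometry median fluorescence; higher means more Nile Red kept so more efflux inhibition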
PABP FP inh = blocks human PABP binding to poly(A) RNA | fluorescence polarization | inhibition, % at 35 µM | hit rate 1% among 290,000 | P11940;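 also: calls also rest on retests at 20 µM and on dose response follow-up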
Target sequence (P11940 whole entry, looked up): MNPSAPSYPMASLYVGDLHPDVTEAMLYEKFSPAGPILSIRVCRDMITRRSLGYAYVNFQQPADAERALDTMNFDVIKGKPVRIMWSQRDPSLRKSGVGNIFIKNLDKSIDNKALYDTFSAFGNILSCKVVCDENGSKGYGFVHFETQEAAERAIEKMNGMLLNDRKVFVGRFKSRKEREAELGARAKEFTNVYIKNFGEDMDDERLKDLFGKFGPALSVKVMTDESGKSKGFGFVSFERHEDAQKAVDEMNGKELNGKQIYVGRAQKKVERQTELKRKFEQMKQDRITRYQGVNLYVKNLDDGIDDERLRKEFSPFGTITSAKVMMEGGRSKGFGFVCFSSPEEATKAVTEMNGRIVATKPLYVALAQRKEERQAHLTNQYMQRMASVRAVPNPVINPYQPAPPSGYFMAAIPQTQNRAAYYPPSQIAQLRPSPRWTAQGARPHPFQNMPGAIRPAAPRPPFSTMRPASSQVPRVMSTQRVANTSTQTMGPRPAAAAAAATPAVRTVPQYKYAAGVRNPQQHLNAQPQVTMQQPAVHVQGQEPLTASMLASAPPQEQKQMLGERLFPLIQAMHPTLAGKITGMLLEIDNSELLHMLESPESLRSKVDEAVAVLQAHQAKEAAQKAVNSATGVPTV
PABP1 MLLE inh = inhibitors of microRNA-mediated deadenylation, human PABP1 MLLE binding; GST-MLLE / FITC-PAM2 fluorescence polarization; inhibition, % at 20 µM; hit rate 0.36% among 360,000; AID 588489; in the data active = inhibition above about 35%, passing the limit was not always enough
eIF4H FP inh = inhibitors of RNA binding by human eIF4H. Q15056. eIF4H fluorescence polarization binding assay. inhibition, % at 35 µM. hit rate 0.94% among 290,000. AID 2012;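 also: calls also rest on retests at 20 µM and on dose response follow-up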
Each line names hits and unclear results; the compound was inactive in the other large screens. A selection: hits, their analogues and other compounds. The true share with any hit is near 4.7%. Unless noted, no rule for the calls is given here.

CCC(OC(=O)CC1Sc2ccccc2NC1=O)C(=O)NCC1CCCO1 (stereo unspecified)	PABP1 MLLE inh 40
Cc1occc1-c1n[nH]c(=S)n1-c1ccccc1	ALR inh 94
CCCn1c(CCNC(=O)c2cccs2)nc2ccccc21	none
Cc1c(NC(=O)c2ccc(C(=O)Nc3c(C)n(C)n(-c4ccccc4)c3=O)cc2)c(=O)n(-c2ccccc2)n1C	none
Nc1nc(O)c(N=Nc2ccc(S(N)(=O)=O)cc2)c(=O)[nH]1	none (no result: PABP1 MLLE inh)
COc1cc2cc(CN(CCc3cccc(C)c3)C(=S)NCCCN(C)C)c(=O)[nH]c2cc1OC	none
Cc1ccc2cc(CCNC(=O)c3ccco3)c(=O)[nH]c2c1	none
CCOC(=O)c1oc2ccc(Br)cc2c1COC(=O)C1=COCCO1	none (no result: SUMO HTRF inh, PABP FP inh, eIF4H FP inh)
COc1ccc(N2CCN(C(=O)c3ccc4c(c3)OCO4)CC2)cc1	ALR inh 84.1
Cc1cc(/C=N/NC(=O)COc2cccc3cccnc23)c(C)n1-c1ccc(O)cc1	PABP FP inh active
Cc1cc(C)nc(NN=CC2=C(N3CCOCC3)/C(=C/c3ccc(Cl)cc3)CC2)n1	none (no result: SUMO HTRF inh, ALR inh, Efflux pump mplx, PABP FP inh, eIF4H FP inh)
C/C(=N\NC(=O)c1csc2ccccc12)c1ccc(O)cc1	ALR inh 99.5
CC(C)c1ccc(SCc2noc(C(=O)NCC3CCCO3)c2C(=O)O)cc1 (stereo unspecified)	ALR inh 97 (no result: Efflux pump mplx)
CCN(CC)S(=O)(=O)c1ccc(NC(=O)COC(=O)c2ccc(-n3nc(C)cc3C)cc2)cc1	none
Cc1cc(C(=O)NNc2ccccc2F)no1	ALR inh 98.8
COC(=O)C1=C(NC(=O)c2cccs2)CCS1	none (no result: ALR inh, Efflux pump mplx, PABP1 MLLE inh)
COc1ccc(N)cc1-n1c(C)ccc1C	none
COc1ccccc1-c1cc(C(=O)Nc2c(C)n(C)n(-c3ccccc3)c2=O)no1	ALR inh 96.9
CN(C)c1ccc(-c2nc3cc(N)ccc3o2)cc1	SUMO HTRF inh inconclusive, ALR inh 99
CCOC(=O)C(=NC1CCCCC1)NNc1cccc(C(F)(F)F)c1	none (no result: ALR inh)
O=C1CCCC(O)=C1C=Nc1ccc(O)cc1	ALR inh 99.2
CCOc1ccc(OCCC(=O)OCC(=O)NC2CCCC2)cc1	none (no result: SUMO HTRF inh, PABP FP inh, eIF4H FP inh)
CCc1cc(-c2n[nH]c(=S)n2-c2cccc(C)c2)cs1	ALR inh 85
CCOC(=O)N1CCC(Nc2nc3ccccc3n3nnnc23)CC1	PABP FP inh 47.7, eIF4H FP inh inconclusive
CCCCOC(=O)Nc1ccc(N2CCOCC2)cc1	none
CCCC(=O)Nc1ccc(NC(=O)Cc2ccccc2)cn1	ALR inh 99
Cc1ccc(N2NC(=O)/C(=C/c3ccc(-c4ccc(Cl)c(C(=O)O)c4)o3)C2=O)cc1C	none
CC(C)NC(=O)c1ccc(-c2ccc(F)c(F)c2)c2ccoc12	none (no result: SUMO HTRF inh, ALR inh, Efflux pump mplx, PABP FP inh, eIF4H FP inh)
CCN(CC)CCCC(C)NC(=O)c1ccc(C(F)(F)F)cc1 (stereo unspecified)	PABP FP inh 54, eIF4H FP inh active
CN(C)C(=O)c1ccc(NC(=O)c2cccc(S(=O)(=O)N3CCCCCC3)c2)cc1	none (no result: SUMO HTRF inh, PABP FP inh, eIF4H FP inh)
CN1C(=O)/C(=C/c2ccc(-c3ccccc3[N+](=O)[O-])o2)SC1=Nc1ccc(Cl)c(C(=O)O)c1	eIF4H FP inh 77.5
O=C(CSc1ncc(-c2ccccc2)[nH]1)Nc1ccccc1F	none
CCC1Oc2ccc(C)cc2N(CC(=O)NCC2CCCO2)C1=O (stereo unspecified)	none
CC(=O)Nc1cccc(NC(=O)CSc2nccn2Cc2ccccc2)c1	none
CCCOc1ccc(Cc2nn3c(=O)/c(=C/c4ccco4)sc3nc2=O)cc1	PABP FP inh 22.6, eIF4H FP inh 84.5
CCOc1ccc(NC(=O)C(C)SC(N)=O)cc1 (stereo unspecified)	ALR inh 99
CCn1c(C)nnc1SCC(=O)Nc1ccc(N2CCOCC2)cc1	ALR inh 88
COc1ccc(Cn2nnnc2C(c2ccc3ncccc3c2)N2CCN(C3CCCCC3)CC2)cc1 (stereo unspecified)	none
Nc1nonc1-c1nc2ccccc2n1CC(=O)N/N=C/c1ccc(-c2cccc(C(=O)O)c2)o1	PABP FP inh active, eIF4H FP inh 86.2 (no result: ALR inh, Efflux pump mplx)
C=CCn1c(NCc2ccco2)nc2ccccc21	none
CCOC(=O)C1=C(C)NC2=C(C(=O)CC(C)(C)C2)C1c1ccc2c(c1)CCCN2C (stereo unspecified)	ALR inh 99
COc1ccc(C2=CC(c3ccc(F)cc3)n3nnnc3N2)cc1 (stereo unspecified)	PABP1 MLLE inh 45.5
O=C(NC1(Cc2ccccc2)CCN(CCCc2ccccc2)C1=O)c1ccccc1 (stereo unspecified)	none (no result: SUMO HTRF inh, PABP FP inh, eIF4H FP inh)
C/C(=N\Nc1nc2ccccc2[nH]1)c1ccc2c(c1)OCO2	ALR inh 100
O=S(=O)(c1cccs1)n1nnc2ccccc21	none
O=C(O)c1ccc(N=N/C(=N\Nc2ccc(C(=O)O)cc2)c2ccccc2)cc1	ALR inh 97.7 (no result: SUMO HTRF inh, PABP FP inh, eIF4H FP inh)
O=C(O)CCc1ccc(-c2ccc(Cl)cc2)o1	ALR inh 97
COc1ccc(-c2cnc3c(c2)C(=O)N([C@H](C)CO)C[C@@H](C)[C@@H](CN(C)C(=O)NC2CCCC2)O3)cc1	none (no result: SUMO HTRF inh, ALR inh, Efflux pump mplx, PABP FP inh, eIF4H FP inh)
Cc1cc(C)c(S(=O)(=O)Nc2ccccc2)c(C)c1	none (no result: SUMO HTRF inh, ALR inh, Efflux pump mplx, PABP FP inh, eIF4H FP inh)
COC(=O)c1c(N)n(-c2ccc(N3CCOCC3)cc2)c2nc3ccccc3nc12	SUMO HTRF inh 52 (no result: ALR inh, Efflux pump mplx, PABP1 MLLE inh)
COc1ccc2[nH]c(=O)c3c(c2c1)OC(C)(C)C=C3	none
Cc1cc(SCC(=O)Nc2c(C)n(C)n(-c3ccccc3)c2=O)nc2ccccc12	none
O=C(CSc1nc2nccnc2c(=O)n1Cc1cccs1)Nc1ccccc1	ALR inh 98.2 (no result: SUMO HTRF inh, PABP FP inh, eIF4H FP inh)
COC(=O)C1=C(C)NC(=O)/C1=C\c1cc(C)n(-c2cccc(C)c2)c1C	PABP FP inh 119.0
Cc1ccc(C(C)C)c(OCC(=O)NN=C(CCl)CCl)c1	none (no result: PABP1 MLLE inh)
COc1cccc(C(NC(C)=O)c2nc(-c3cccs3)cs2)c1 (stereo unspecified)	none (no result: SUMO HTRF inh, ALR inh, Efflux pump mplx, PABP FP inh, eIF4H FP inh)
CCC[N+]1(CC#CC(O)(c2ccccc2)C2CCCCC2)CCCCC1 (stereo unspecified)	none (no result: ALR inh)
Cc1cccc(N=c2oc3cc(O)ccc3cc2C(N)=O)c1	ALR inh 94
COC(=O)c1cc(NC(=O)Nc2cccc(Cl)c2)ccc1Cl	none
Cc1ccc(CN2CCN(/N=C/c3ccc(O)c(O)c3)CC2)cc1	ALR inh 79
